Data reported in the supplement of paper PMC13380429.

Legend:
[1] = system: Vero E6 infected with SARS-CoV-2; assay: morphology score (similarity to uninfected cells); higher = more like uninfected cells; conditions: 24 h
[2] = system: Vero E6 infected with SARS-CoV-2; assay: SARS-CoV-2 infection rate relative to infected DMSO; higher = more infection, active = 60 or less; conditions: 24 h
[3] = system: Vero E6 infected with SARS-CoV-2; assay: inhibition of SARS-CoV-2 cytopathic effect; higher = more antiviral protection, active = above 15; conditions: 48 h

Row | SMILES | morphology score [1] | SARS-CoV-2 infection rate [2] | inhibition of SARS-CoV-2 cytopathic effect ([3]; 1 nM) | inhibition of SARS-CoV-2 cytopathic effect ([3]; 8.33 nM) | inhibition of SARS-CoV-2 cytopathic effect ([3]; 100 nM) | inhibition of SARS-CoV-2 cytopathic effect ([3]; 833.33 nM) | inhibition of SARS-CoV-2 cytopathic effect ([3]; 10000 nM)
1 | CC(=O)OCC(=O)[C@@]1(O)CC[C@H]2[C@@H]3CCC4=CC(=O)CC[C@]4(C)[C@@]3(F)[C@@H](O)C[C@@]21C (10 µM) | 0.0369 | 99.5% (inactive) | – | – | – | – | –
2 | CCn1cc(C(=O)O)c(=O)c2ccc(C)nc21 [nalidixic-acid] | – | – | 0.83% (inactive) | 1.11% (inactive) | 0.89% (inactive) | 0.77% (inactive) | -0.57% (inactive)
3 | CCc1cc(C(C)=O)c(O)cc1OCCCCCC(C)(C)c1nn[nH]n1 | – | – | -2.28% (inactive) | 0.23% (inactive) | 0.43% (inactive) | – | –
4 | Sc1nc2ccccc2s1 [benzo[d]thiazole-2(3H)-thione] | – | – | -1.3% (inactive) | 0.55% (inactive) | -0.47% (inactive) | – | –
5 | C[C@H]1[C@H](C)CC[C@]2(C(=O)O)CC[C@]3(C)C(=CC[C@@H]4[C@@]5(C)C[C@@H](O)[C@H](O)[C@@](C)(CO)[C@@H]5CC[C@]43C)[C@H]12 [asiatic-acid] (10 µM) | -0.135 | 108% (inactive) | – | – | – | – | –
6 | NC(=O)NCCN1CCN(c2cccc(C(F)(F)F)c2)CC1 [fluprazine] | – | – | 1.46% (inactive) | 1.13% (inactive) | -1.67% (inactive) | -1.94% (inactive) | -2.06% (inactive)
7 | CCCN1CCCC(c2cccc(O)c2)C1 (stereo in doubt) [preclamol] | – | – | -0.2% (inactive) | -0.3% (inactive) | 0.42% (inactive) | 1.02% (inactive) | -1.58% (inactive)
8 | N[C@@H](Cn1ccc(=O)n(Cc2ccccc2C(=O)O)c1=O)C(=O)O (10 µM) | 0.28 | 79% (inactive) | – | – | – | – | –
9 | CN(C(=O)CCCOc1ccc2[nH]c(=O)ccc2c1)C1CCCCC1 [cilostamide] | – | – | 0.62% (inactive) | 1.01% (inactive) | -0.1% (inactive) | 0.52% (inactive) | -0.25% (inactive)
10 | COc1ccc2c(c1)CN(C)CC2c1ccc(Cl)c(Cl)c1 (stereo not drawn) [diclofensine] (10 µM) | 0.0249 | 106% (inactive) | – | – | – | – | –
11 | CC[C@@]1([C@H]2O[C@H]([C@H]3O[C@@](O)(CO)[C@H](C)C[C@@H]3C)C[C@H]2C)CC[C@H]([C@@]2(C)CC[C@]3(C[C@H](O)[C@@H](C)[C@@H]([C@H](C)[C@H](OC)[C@@H](C)C(=O)O)O3)O2)O1 (10 µM) | 0.556 | 39% (active) | – | – | – | – | –
12 | CN(C)c1ccc(C(=C2C=CC(=[N+](C)C)C=C2)c2ccc(N(C)C)cc2)cc1 [crystal-violet] | – | – | -0.43% (inactive) | 1.49% (inactive) | 0.27% (inactive) | -11.4% (inactive) | -22.8% (inactive)
13 | CC1CCc2c(N3CCC(O)CC3)c(F)cc3c(=O)c(C(=O)O)cn1c23 (stereo not drawn) [nadifloxacin] | – | – | 3.29% (inactive) | 1.42% (inactive) | 0.26% (inactive) | 3.52% (inactive) | 2.69% (inactive)
14 | COCCCOc1ccnc(C[S+]([O-])c2nc3ccccc3[nH]2)c1C (stereo not drawn) [rabeprazole] | – | – | -0.56% (inactive) | -0.31% (inactive) | 2.14% (inactive) | – | –
15 | CC1(C)CC[C@]2(C(=O)O)CC[C@]3(C)[C@H](C(=O)C=C4[C@@]5(C)C=C(C#N)C(=O)C(C)(C)[C@@H]5CC[C@]43C)[C@@H]2C1 [bardoxolone] | – | – | -1.22% (inactive) | -1.62% (inactive) | 2.92% (inactive) | 3.36% (inactive) | 28.9% (active)
16 | CCOC(=O)[C@H](CCc1ccccc1)N[C@@H](C)C(=O)N1[C@H](C(=O)O)C[C@@H]2CCC[C@@H]21 [ramipril] (10 µM) | 0.0476 | 98.5% (inactive) | – | – | – | – | –
17 | CCOC(=O)C1=C(C)NC(c2ccccc2)=C(C(=O)OCc2ccc([N+](=O)[O-])cc2)[C@@H]1C#Cc1ccccc1 (10 µM) | 0.304 | 89% (inactive) | – | – | – | – | –
18 | CN(C)C(=O)[C@H](O)[C@H](Cc1ccccc1)NC(=O)c1cc2cc(Cl)ccc2[nH]1 | – | – | 0.8% (inactive) | -0.29% (inactive) | -0.45% (inactive) | 1.2% (inactive) | 4.47% (inactive)
19 | C[C@]12CC[C@H]3[C@@H](CCC4=CC(=O)CC[C@@]43C)[C@@H]1CC[C@@H]2O | – | – | 0.04% (inactive) | 2.66% (inactive) | 3.91% (inactive) | -1.25% (inactive) | -0.6% (inactive)
20 | C=Cc1cc(O)cc2nc(-c3ccc(O)c(F)c3)oc12 [prinaberel] | – | – | 0.2% (inactive) | 0.74% (inactive) | 1.61% (inactive) | 0.55% (inactive) | 0.56% (inactive)
